PubChem BioAssay AID602127 (Broad Institute, 2011)
Measured potencies and affinities stand elsewhere. The source made the active and inactive calls.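 The calls were made as follows: active = every repeat test judged active, meaning a falling signal with potency within twice the top valid dose; inconclusive = repeat tests disagree on the call; inactive = every repeat test inactive, including signal moving upward.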

Molecular target: Cyclin-dependent kinase 2 (Homo sapiens) (UniProt P24941)
Assay: CDK2 kinase inhibitors, off-target check, dose response, selectivity assay for Dyrk1A inhibitor project, biochemical, cherry-picked samples (AID 602127)
Conditions: CDK2/cyclin A kinase, ADP-Glo luminescence, 60 min; series mostly up to 10 µM; activity change, negative = inhibition: at the top concentration

Activity change, negative = inhibition, inactive:
c1cncc(CNc2ccnc(-c3ccc4[nH]ncc4c3)n2)c1 -3.74%
Clc1ccc(CNc2nccc(-c3ccc4cn[nH]c4c3)n2)cc1Cl -11.3%
Cc1nc(N)sc1-c1csc(Nc2ccccc2)n1 -2.75%
COc1ccc(-c2[nH]ncc2-c2ccc3c(c2)OCCO3)c(O)c1 5.43%
O=c1cc(-c2ccccc2Cl)oc2c(NS(=O)(=O)c3ccccc3C(F)(F)F)ccc(O)c12 -8.7%
COc1cccc(-c2sc3ccccc3c2-c2ccc(OCCN3CCCC3)cc2)c1 1.27%
O=C(Nc1nc2ccc(Cl)cc2s1)C1CCCO1 (stereo unspecified) -16.6%
CC(=O)Nc1ccc(Nc2cc(C)nc3c(-c4ccccc4)cnn23)cc1 -11.3%
COc1ccc2c(c1)CCc1c-2n[nH]c1C(=O)O 4.31%
c1nc(NCC2CCCOC2)c2cc(-c3ccc4c(c3)OCO4)ccc2n1 (stereo unspecified) -7.3%
O=C(CSc1nnnn1-c1ccc(O)cc1)Nc1ccc(N2CCOCC2)c(Cl)c1 -8.88%
